In PubChem BioAssay AID1903 (Southern Research Specialized Biocontainment Screening …, 2009):
Screen size: about 310,000 compounds; about 1,200 (0.39%) were called active. No rule for the calls is given here. Not all results are given here. Potency and affinity values are given separately.

These compounds were tested against Large T antigen (Simian virus 40) (UniProt P03070) (assay: TAg ATPase/helicase activity blockers – biochemical (AID 1903)). Settings: SV40 large T antigen ATPase/helicase inhibition assay; at 20 µM; active compounds read high.
Sequence of Large T antigen (Simian virus 40) (P03070 whole entry, looked up): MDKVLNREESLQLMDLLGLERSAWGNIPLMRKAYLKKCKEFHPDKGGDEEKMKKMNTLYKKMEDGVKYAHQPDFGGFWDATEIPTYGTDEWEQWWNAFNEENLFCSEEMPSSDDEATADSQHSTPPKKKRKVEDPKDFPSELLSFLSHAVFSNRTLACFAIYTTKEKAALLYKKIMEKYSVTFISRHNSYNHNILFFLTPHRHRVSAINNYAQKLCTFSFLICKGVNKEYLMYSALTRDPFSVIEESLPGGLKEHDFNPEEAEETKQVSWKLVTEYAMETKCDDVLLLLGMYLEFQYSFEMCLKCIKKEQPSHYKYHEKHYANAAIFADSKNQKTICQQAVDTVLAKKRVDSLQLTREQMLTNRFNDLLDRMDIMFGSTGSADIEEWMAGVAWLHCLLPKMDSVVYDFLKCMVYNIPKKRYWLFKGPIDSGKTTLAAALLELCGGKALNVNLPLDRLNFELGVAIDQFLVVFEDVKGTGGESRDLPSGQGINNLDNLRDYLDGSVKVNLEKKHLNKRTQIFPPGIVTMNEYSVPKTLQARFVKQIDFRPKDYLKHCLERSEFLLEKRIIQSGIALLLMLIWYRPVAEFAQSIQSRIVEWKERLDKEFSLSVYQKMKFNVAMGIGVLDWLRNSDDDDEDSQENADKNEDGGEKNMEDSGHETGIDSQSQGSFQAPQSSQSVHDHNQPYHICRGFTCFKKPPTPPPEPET

inhibition, inactive:
COCCn1c(=O)[nH]c2cc(C(=O)Nc3ccc(OC)c(Cl)c3)ccc2c1=O 4.08%, O=C(O)c1ccccc1N/N=C/c1c(Sc2nnnn2-c2ccccc2)nc2ccccn2c1=O 13.1%, O=c1c(/C=N/Nc2ccccc2)c(Sc2nnnn2-c2ccccc2)nc2ccccn12 0.84%, O=C(COc1ccc([N+](=O)[O-])cc1)Nc1ccc2c(c1)nc1n2CCOC1 14.9%, Cc1ccc(C(=O)CN(Cc2ccccc2)C2=NCCS2)cc1 -1.42%, C=CCN1C(=O)/C(=N/n2cnnc2)c2ccccc21 25.4%, c1ccc2c(c1)C(=Nn1cnnc1)c1ccccc1-2 3.9%, O=C(c1ccco1)N1CCC(c2nc3c(nnn3Cc3ccc(F)cc3)c(=O)[nH]2)CC1 12.3%, Cc1ccc(NC(=O)COC(=O)CCC(=O)c2cccs2)cc1S(=O)(=O)N1CCOCC1 14.2%, CC12CC3CC(C)(C1)CC(C(O)CN1CCOCC1)(C3)C2 (centres undefined) 3.1%, COc1cc(/C=N/N=C(\N)c2nonc2N)cc(OC)c1O 36.3%, COc1ccc(/C=N/N=C(\N)c2nonc2N)cc1OC 22.7%, N/C(=N\N=C\c1cccc(O)c1)c1nonc1N 18.6%, N/C(=N\N=C\c1ccc(O)cc1)c1nonc1N 23.1%, CCOC(=O)c1c(NC(=S)N2CCN(C)CC2)sc(C)c1-c1ccccc1 9.17%, CCOC(=O)C1=C(O)C(=O)N(c2ccc(S(N)(=O)=O)cc2)C1c1ccc([N+](=O)[O-])cc1 (centres undefined) 5.61%, Cc1ccc(NC(=O)Cc2ccsc2)cc1Cl 8.34%, C=CCC(C#Cc1ccc(C)cc1)N(CC)CC (centres undefined) 2.04%, COCCNC(=O)CN(C(=O)CCC(=O)Nc1ccccn1)c1ccc(F)cc1 2.44%, N#Cc1ccccc1-c1ccccc1C(=O)N1CCCCC1 5.76%, O=C(Nc1ccc(O)cc1)c1ccc2c(c1)C(=O)N(Cc1ccccc1)C2=O 35.7%, O=C(Nc1ccccc1O)c1ccc2c(c1)C(=O)N(N1C(=O)c3ccccc3C1=O)C2=O 5.64%, CCc1ccc(NC(=O)c2ccc3c(c2)C(=O)N(Cc2ccco2)C3=O)cc1 9.22%, O=C(Nc1cccc(O)c1)c1ccc2c(c1)C(=O)N(Cc1ccco1)C2=O 8.23%, Cc1cccc(C(=O)Nc2ccc(C(=O)Nc3ccc(O)cc3)cc2)c1 8.66%, COC(=O)c1ccc(NC(=O)c2ccc(OC(C)=O)c(OC)c2)cc1 4.68%, Cc1cccc(C(=O)Nc2ccc(NC(=O)c3ccccc3)cc2)c1 2.43%, COc1cc(C(=O)Nc2ccc(C(=O)O)cc2)ccc1OC(C)=O 17.2%, CCCOC(=O)c1ccc(NC(=O)CSC2=Nc3ccccc3C3CC=NN23)cc1 (centres undefined) 7.1%, CCCCNC(=O)c1cc2c(C)cc(C)cc2[nH]1 4.47%, COc1ccc(S(=O)(=O)n2nc(-n3c(C)ccc3C)c3c(F)cccc32)cc1OC 2.54%, COc1ccc(S(=O)(=O)N2CCN(c3ccc(C)cc3C)CC2)cc1OC 7.1%, CCn1cc(C(=O)N2CCN(c3ccc(OC)cc3)CC2)c(=O)c2cc(S(=O)(=O)N3CCCCC3)ccc21 15.4%, CN1CCN(C(=O)C2CCCN(S(=O)(=O)c3ccccc3)C2)CC1 (centres undefined) 7.31%, CC1Cc2cc(/C=C3/SC(=S)N(C)C3=O)ccc2O1 (centres undefined) 0.875%, O=C(COc1ccc2c3c(c(=O)oc2c1)CCCC3)N1C[C@H]2C[C@@H](C1)c1cccc(=O)n1C2 3.64%, N#C/C(=C\c1cccnc1)C(=O)Nc1ccc(Cl)cc1 14.4%, CCN(CC)C1CC(=O)N(c2cccc(C)c2)C1=O (centres undefined) 0.27%, O=C1CC(N2CCSCC2)C(=O)N1c1cccc(Br)c1 (centres undefined) 10.7%, COC(C/C=C\[C@H](O)[C@@H](C)OCc1ccccc1)OC 2.9%, COC(=O)c1ccc(-c2sc3nc(N4CCOCC4)c4c(c3c2N)CC(C)(C)OC4)o1 -1.68%, CC1(C)Cc2c(c(N3CCOCC3)nc3sc(-c4ccc(C(=O)O)o4)c(N)c23)CO1 21.9%, COC(=O)c1ccccc1NS(=O)(=O)c1ccc(Cl)nc1 4.72%, N#CC1=C(N)OC2=C(C(=O)CCC2)C1c1cccs1 (centres undefined) 23%, O=C(NCC(c1cccnc1)N1CCN(c2ccccc2)CC1)C1CCCCC1 (centres undefined) 2.45%, O=C(NCC(c1cccnc1)N1CCN(c2ccc(F)cc2)CC1)C1CCCCC1 (centres undefined) 18.4%, CCN(c1ccccc1)c1nc2ccsc2c(=O)s1 3.95%, COc1ccc(S(=O)(=O)N2CC=C(C(=O)Nc3ccc(NC(C)=O)cc3)CC2)cc1 8.65%, COc1ccc(N(CC(=O)NCCC2=CCCCC2)S(C)(=O)=O)cc1 1.47%, NS(=O)(=O)c1ccc(NC(=O)COC(=O)COc2ccccc2)cc1 3.76%, CCCc1nnc(NC(=O)C(C)N2C(=O)C3C4C=CC(C4)C3C2=O)s1 (centres undefined) 4.05%, Cc1ccc(-c2nnnn2-c2ccc(C)cc2)cc1 -0.57%, c1ccc(-n2nnnc2Cc2nnnn2-c2ccccc2)cc1 -7.53%, Cc1ccc(-n2nnnc2C(Cl)c2nnnn2-c2ccc(C)cc2)cc1 7.23%, c1ccc(-c2nnnn2-c2ccccc2)cc1 12.4%, COc1cc(OC)cc(C(=O)N[C@H](C(=O)Nc2cccc(S(=O)(=O)N3CCCC3)c2)C(C)C)c1 11.5%, O=C(Nc1cccc(-c2cn3c(n2)SCC3)c1)c1ccc(Br)o1 7.7%, COc1ccccc1OCCC(=O)NCc1ccc2c(c1)OCO2 8.06%, Cc1[nH]c2ccccc2c1C(=O)COC(=O)c1cccc(S(=O)(=O)N2CCCCC2)c1 7.32%
